40 compounds from the supplement of paper PMC13380429 can be followed below.

In this test the test system is Vero E6 infected with SARS-CoV-2. The test can be described thus: morphology score (similarity to uninfected cells); higher = more like uninfected cells. The settings on record: 24 h.
As to `NCCCCCC(O)(P(=O)(O)O)P(=O)(O)O` [neridronic-acid] (10 µM), the morphology score was 0.208.

As for `C=C(c1ccccc1OCc1cccc(Cl)c1)n1ccnc1` [croconazole] (10 µM), the morphology score was 0.0614.

On to `Cc1cc2c(s1)Nc1ccccc1N=C2N1CCN(C)CC1` [olanzapine] (10 µM), for which the morphology score is -0.0599.

For `COc1ccc(S(=O)(=O)Nc2c(C)cc(C)cc2C)cc1` (10 µM), the morphology score was 0.217.

`O=[N+]([O-])c1cnc(Sc2nnc(O)n2-c2ccc3c(c2)OCCO3)s1` (0.833333 µM) yielded a morphology score of 0.392.

Consider `COc1cc(/C=C/C(=O)N2CCN(CC(=O)N3CCCC3)CC2)cc(OC)c1OC` [cinepazide] (10 µM), for which the morphology score was -0.015.

`NC(=O)c1nc(F)cnc1O` [Favipiravir] (10 µM) came in with a morphology score of 0.0924.

Consider `C[C@@H]1CN(Cc2ccc(F)cc2)CCN1C(=O)COc1ccc(Cl)cc1NC(N)=O` (10 µM), for which the morphology score is -0.0461.

Regarding `O=C(NCc1ccc(Oc2ccccc2)cc1)c1nc(-c2cc(Br)c(O)c(Br)c2)no1` (0.833333 µM), the morphology score turned out to be 0.0493.

As to `C[C@@H]1c2ccccc2CN1CC1=NCCN1` (racemic) (10 µM), the morphology score is 0.0304.

Take `CC(=O)OCC(=O)[C@@]1(O)CC[C@H]2[C@@H]3CCC4=CC(=O)C=C[C@]4(C)[C@@]3(F)[C@@H](O)C[C@@]21C` [isoflupredone-acetate] (10 µM): the morphology score turned out to be 0.155.

As for `COC(=O)Nc1nc2cc([S+]([O-])c3ccccc3)ccc2[nH]1` (stereo not given) [oxfendazole] (10 µM), the morphology score was 0.15.

As to `C=CCOc1ccccc1OCC(O)CNC(C)C` (stereo not given) [oxprenolol] (10 µM), the morphology score is -0.183.

The compound `O=C(O)Cc1cccc2c(=O)cc(-c3ccccc3)oc12` [mitoflaxone] (10 µM) gave a morphology score of 0.0177.

Compound `O=C(N[C@H]1CCN(C(=O)c2cc(C(F)(F)F)cc(C(F)(F)F)c2)[C@H](Cc2ccc(Cl)cc2)C1)c1ccnc2ccccc12` (10 µM) registered a morphology score of 0.195.

Regarding `O=C(O)/C=C/CO` [trans-4-hydroxycrotonic-acid] (10 µM), the morphology score is 0.0958.

Regarding `Cc1ccccc1N1CCN(CCc2nnc3n2CCCC3)CC1` [dapiprazole] (10 µM), the morphology score is 0.109.

The compound `C[C@@H]1C[C@H]2[C@@H]3CCC4=CC(=O)C=C[C@]4(C)[C@@]3(F)[C@@H](O)C[C@]2(C)[C@@]1(O)C(=O)COP(=O)(O)O` (10 µM) showed a morphology score of 0.0439.

`NCCc1c[nH]cn1` [histamine] (10 µM) gave a morphology score of -0.112.

In turn, `c1cc2c(cc1C1CCCCC1)c1c3n2CCNC3CCC1` (stereo not given) [tetrindole] (0.833333 µM) came in with a morphology score of -6.12e-06.

`CCCN(CCC)C(=O)C1=Cc2ccc(-c3ccc(C(=O)N4CCCC4)cc3)cc2N=C(N)C1` [motolimod] (10 µM) came in with a morphology score of 0.14.

For `CN[C@H]1CN(c2ccc3c(=O)c(C(=O)O)cn(-c4nccs4)c3n2)C[C@@H]1OC` [voreloxin] (0.833333 µM), the morphology score is 0.068.

In the case of `COc1cc(N2CCC(N3CCN(C)CC3)CC2)ccc1Nc1ncc(Cl)c(Nc2ccccc2S(=O)(=O)C(C)C)n1` (0.833333 µM), the morphology score amounted to 0.115.

In turn, `COc1ccc2c3c1O[C@H]1C[C@@H](O)C=C[C@@]31CCN(C)C2` [galantamine] (10 µM) came in with a morphology score of 0.113.

Turning to `Nc1nc(=O)n([C@@H]2CS[C@H](CO)O2)cc1F` [emtricitabine] (10 µM), the morphology score came to 0.154.

As for `CN1C(C(=O)Nc2ccccn2)=C(O)c2sccc2S1(=O)=O` [tenoxicam] (10 µM), the morphology score is -0.0614.

In turn, `CC1(CN)Cc2ccccc2C1` (10 µM) returned a morphology score of 0.0351.

For the compound `C=C(c1ccc(C(=O)O)cc1)c1cc2c(cc1C)C(C)(C)CCC2(C)C` [bexarotene] (10 µM), the morphology score was determined as 0.18.

For `O=C(NC[C@H]1CN(c2ccc(N3CCOCC3=O)cc2)C(=O)O1)c1ccc(Cl)s1` [Rivaroxaban (Xarelto)] (10 µM), the morphology score stood at 0.193.

Consider `CC(=O)O[C@]1(C(C)=O)CC[C@H]2[C@@H]3CCC4=CC(=O)CCC4=C3[C@@H](c3ccc(N(C)C)cc3)C[C@@]21C` [Ulipristal acetate] (10 µM), for which the morphology score turned out to be 0.286.

As to `CC(=O)OCC(=O)[C@@]12OC3(CCCC3)O[C@@H]1C[C@H]1[C@@H]3CCC4=CC(=O)C=C[C@]4(C)[C@@]3(F)[C@@H](O)C[C@@]12C` [amcinonide] (10 µM), the morphology score was 0.114.

In the case of `CCCN(CCC)S(=O)(=O)c1ccc(C(=O)O)cc1` [probenecid] (10 µM), the morphology score was -0.0854.

`COc1ccc(S(=O)(=O)N(C(C)=O)c2ccccc2/C=C/c2cc[n+]([O-])cc2)cc1` (10 µM) yielded a morphology score of -0.108.

In turn, `Nc1ccn([C@@H]2O[C@H](CO)[C@@H](O)[C@@H]2O)c(=O)n1` [cytarabine] (0.833333 µM) came in with a morphology score of 0.0731.

For the compound `CCCCOCCOc1nc(-c2ccc(C(=O)O)c(F)c2)sc1C` (10 µM), the morphology score is -0.127.

Consider `Cn1c2cc([S+](C)[O-])sc2c2cnn(Cc3cccc(N)c3)c(=O)c21` (stereo not given) (10 µM), for which the morphology score came to 0.0427.

In turn, `Cn1c(COc2ccc(CC3SC(=O)NC3=O)cc2)nc2ccccc2c1=O` (stereo not given) [balaglitazone] (10 µM) had a morphology score of -0.114.

As to `COc1ccncc1C(=O)NC(=O)Nc1ccc(-c2ccccc2)c(C(F)(F)F)c1` [S1P1-agonist-III] (10 µM), the morphology score is -0.0188.

In turn, `COP(=O)(OC)OC(c1ccc(Cl)cc1)P(=O)(OC)OC` (stereo not given) [mifobate] (10 µM) showed a morphology score of -0.0183.

In the case of `c1ccc2c(CC3=NCCN3)cccc2c1` [naphazoline] (10 µM), the morphology score is 0.146.
